Our source for the growth values is PubChem BioAssay (NCI).

Molecules are shown by their SMILES. The panel holds about 83,000 compounds, 20% with a hit somewhere; the sample as a whole holds those more often.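 The test compound was applied at a single concentration to cells in 96-well plates for 48 hours, and percent growth was recorded.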 Calls of active or inactive are those of the source. Rule for the calls: active = growth percent below 10; inactive = the rest.

The test system of the test is MDA-MB-468 breast. Description: NCI-60 one-dose screen, 48 h (100 = growth as untreated, 0 = no growth, -100 = all killed). To be noted: 10 µM unless noted.
Consider `Clc1nc(Nc2ccccc2)nc(Nc2ccccc2)n1`, for which the growth was 57.3% (inactive).

`Fc1cnccc1-c1nc2ccc3[nH]ncc3c2c2c1CCCC2`: the growth is 1.78% (active).

As to `C/C(=N/NC(N)=S)c1ccc(C)cc1`, the growth was 23.5% (inactive).

As for `OCc1cn(-c2ccc(Cl)cc2)nc1-c1ccc(O)cc1`, the growth was 107% (inactive).

For `Cn1ccnc1C(=O)/C=C/c1ccc(CC(=O)Nc2ccc(S(F)(F)(F)(F)F)cc2)cc1`, the growth is -22.9% (active).

`CC[C@]12C=CCN3CC[C@@]4(c5cc(NC(=O)CCC(=O)O[C@H]6CC[C@H]7[C@@H]8CC[C@H]9CC(=O)CC[C@]9(C)[C@H]8CC[C@]67C)c(OC)cc5N(C)[C@H]4[C@@](O)(C(=O)OC)[C@@H]1OC(C)=O)[C@@H]32`: the growth was 73% (inactive).

As for `CC(=O)c1c(-c2ccc(OC(F)(F)F)cc2)nc2ccccn12`, the growth was 94.7% (inactive).

`CCc1cccc2c3c(sc12)C(c1ccc(Cl)cc1)C(C#N)=C(N)O3` (centres undefined): the growth is -7.98% (active).

With `CC(C)OC(=O)N1CCOCC1`, the growth is 97.2% (inactive).

As to `CCCCCCC/C=C/[C@H]1O[C@]2(O)C(=O)C=C3C[C@@H](O[C@@H]4O[C@H](CO)[C@@H](O)C(O)[C@@H]4O)C[C@@H]3[C@H]2C=C1C` (some centres undefined), the growth was -3.04% (active).

On to `CN1CCN(c2ccc(Nc3c4ccccc4nc4ccccc34)cc2)CC1`, for which the growth is 102% (inactive).

For the compound `CCOC(=O)C(C)(c1ccccc1)c1ccccc1`, the growth is 109% (inactive).

Consider `COc1ccc(/C=C(/C(=O)N2CCN(c3ccccc3)CC2)c2cc(OC)c(OC)c(OC)c2)cc1O`, for which the growth is 17.6% (inactive).

Consider `COc1cc(NS(C)(=O)=O)ccc1Nc1c2ccc(Cl)cc2nc2c(OC)cccc12`, for which the growth is -34.1% (active).
